Assay outcomes from PubChem BioAssay.
Hits are enriched below; roughly 4% of the tested compounds scored in any of these assays.
TWEAK Fn14 block: inhibitors of TWEAK-Fn14 signaling, primary screen, luciferase reporter cells, uHTS; TWEAK-stimulated Fn14 reporter cells, luciferase luminescence, 8 h; inhibition, % at 10 µM; 360,000 tested, 2% active; in the data active means inhibition above about 50%
Peg3 promoter: Peg3 promoter-driven luciferase inhibitors, primary screen, cell-based, HeLa, luciferase luminescence; HeLa PEG-Prom luciferase reporter, overnight; inhibition, % at 20 µM; 360,000 tested, 1.7% active; AID 588405, 2011;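 active means inhibition of at least 50% at 20 µM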
KKLEB tox: cytotoxicity in KKLEB CF airway cells, primary screen, cytotoxicity control for CF NF-kB inhibitor project, cell-based, uHTS, fluorescence assay plates; 360,000 tested, 0.36% active; activity change (cytotoxicity), % at 5 µM; KKLEB CF airway cells viability, ATPlite luminescence, overnight; hits give low values; cells stimulated with P. aeruginosa culture filtrate; AID 602141, 2011;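 active means corrected activity change at or below -50% at 5 µM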
HIF-2a inh: HIF-2a reporter inhibitors, primary screen, luminescence, 786-0 RCC cells. inhibition, % at 18.8 µM. 786-0 RCC cells HIF-2a reporter, luciferase luminescence, overnight. 360,000 tested, 0.72% active;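 active means inhibition of the luminescence signal of 40% or more relative to plate controls, in a single-dose primary screen at 18.75 µM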
TROY signal inh: inhibitors of TROY-driven NF-kB signaling, primary screen, Q293 LMP1-TROYcd cells, NF-kB luciferase, uHTS | Q293 LMP1-TROYcd NF-kB luciferase reporter, 4 h | inhibition, % at 10 µM | 360,000 tested, 0.98% active | AID 1347056, 2019;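 active means compounds whose plate-normalised and pattern-corrected inhibition of the luciferase reporter signal at the single screening dose is 50% or more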
CF NFkB block: inhibitors of PAF-induced NF-kB signaling, primary screen, cell-based, GFP fluorescence, uHTS. inhibition, % at 5 µM. 360,000 tested, 0.86% active. KKLEB NF-kB-GFP reporter, GFP fluorescence overnight. AID 588850, 2011;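 active means at least 50% inhibition at 5 µM, scaled per plate between neutral and stimulator controls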;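 further: PAF is a Pseudomonas aeruginosa culture filtrate used as stimulus; plate controls were PAF-stimulated DMSO wells for no effect and unstimulated DMSO wells for full effect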
CF NFkB inh conf: inhibitors of PAF-induced NF-kB signaling, retest, confirmation, cell-based, GFP fluorescence, single concentration. shares compounds with CF NFkB block. KKLEB CF airway cells, overnight. inhibition, % at 5 µM. 1,300 tested, 64% active. AID 602472, 2012; in the data active means inhibition above about 40%;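 further: stimulus PAF is a Pseudomonas aeruginosa filtrate and not platelet activating factor; plate controls were DMSO wells with stimulus for no effect and unstimulated DMSO wells for full effect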
Numbers without * were called inactive; / = no result shown.

SMILES	TWEAK Fn14 block	Peg3 promoter	KKLEB tox	HIF-2a inh	TROY signal inh	CF NFkB block	CF NFkB inh conf
CC1CCN(CC2C(=O)O[C@@H]3C[C@@]4(C)CCC[C@H](C)C4=C[C@H]23)CC(C)(C)C1 (stereo partly drawn)	55.1*	-17.4	-20.8	-16.2	27.9	83.5*	33.7
CC(=O)c1c(C)[nH]c(C(=O)N2CCc3ccccc32)c1C	-2.4	7.8	-0.6	2.7	-13.0	-10.3	/
CC(=O)Nc1ccc(-c2ccnc3c2CC(C(=O)NCc2ccco2)O3)cc1 (stereo not drawn)	-8.2	-16.1	-44.3	26.9	27.7	60.0*	60.9*
O=C(Nc1ccccc1)C1CC(=O)n2ncnc2N1 (stereo not drawn)	14.3	0.3	2.1	-5.0	16.0	-21.1	/
O=C(Nc1ccccc1)c1cc([N+](=O)[O-])ccc1Cl	7.4	-1.1	-8.4	8.1	-4.6	-20.3	/
Cn1cccc1C(=O)NC(=O)COC(=O)c1ccc(S(C)(=O)=O)c([N+](=O)[O-])c1	96.3*	101.8*	-18.3	35.7	29.8	66.7*	59.3*
c1csc(Cc2nn3c(-c4ccncc4)nnc3s2)c1	10.2	-4.6	4.8	18.0	18.7	50.3*	48.7*
CC(C)C(=O)Nc1nc(-c2ccc(S(=O)(=O)N3CCOCC3)cc2)cs1	-1.0	1.2	-2.1	11.3	3.3	0.7	/
CC(Sc1nc(-c2ccccc2)cs1)C(=O)Nc1ccc(Cl)cn1 (stereo not drawn)	-7.1	1.1	1.4	-8.6	-1.6	12.8	/
Oc1cc2c(cc1C(c1ccc(Br)cc1)N1CCCC1)OCO2 (stereo not drawn)	15.1	5.9	-20.9	10.3	-12.7	53.3*	33.1
Cc1[nH]nc2ncc(C(=O)c3ccccc3O)cc12	58.6*	26.2	-12.8	10.2	48.9	85.9*	94.0*
CN1C2C=CC(=O)C1C1C(=O)N(c3ccccc3)C(=O)C12 (stereo not drawn)	27.3	38.3	-6.5	22.3	23.8	61.5*	34.8
O=C(COc1cccc(NC(=O)c2cccc([N+](=O)[O-])c2)c1)c1ccc(F)cc1	41.6	27.3	-10.4	-15.6	46.3	2.3	/
O=[N+]([O-])c1cc([N+](=O)[O-])c(Oc2cc(F)cc(F)c2)cc1NN1CCCCC1	-13.9	-2.0	-13.2	6.8	-28.8	12.7	/
C[C@@H]1CC2[C@@H]3CC[C@H]4CC(=O)CC[C@]4(C)C3=CC[C@]2(C)[C@@]1(O)C(=O)CO (stereo partly drawn)	0.0	4.1	0.6	-8.7	-10.0	-15.1	/
Nc1ncnc(Sc2ccccc2)c1[N+](=O)[O-]	56.7*	20.8	-1.6	6.1	22.4	51.6*	21.6
COc1ccc(CN2C(=O)CSCC2=O)cc1OC	-0.3	12.1	-3.8	13.4	-16.4	-3.7	/
O=C(Nc1cc(-c2nc3ncccc3o2)ccc1Cl)c1ccc([N+](=O)[O-])o1	22.0	88.0*	-22.9	-46.1	19.2	80.3*	-182.0
O=C(O)CN1CCN(CC(=O)O)CCN(CC(=O)O)CCN(CC(=O)O)CC1	2.8	2.5	20.0	-4.4	7.4	-3.5	/
COc1ccc(/C=C/c2c([N+](=O)[O-])c(=O)n(C)c(=O)n2C)cc1OC	-15.6	0.1	-0.4	11.8	-9.3	16.7	/
Cc1c(C(=O)N2CCC(Cc3ccccc3)CC2)cccc1[N+](=O)[O-]	-16.3	16.8	-4.4	23.7	9.6	51.2*	43.1*
CCCOc1cccc(C2C(C(=O)c3cc4ccccc4o3)=C(O)C(=O)N2c2cc(C)on2)c1 (stereo not drawn)	-2.9	4.2	-1.7	-1.6	-13.8	66.1*	23.8
COc1ccc(C2C(C(=O)O)CCC(=O)N2c2ccc(C)cc2)cc1OC (stereo not drawn)	5.3	8.0	3.8	3.5	-9.8	2.1	/
